Read-out in assay [1]: succinate dehydrogenase complex iron sulfur subunit B (SDHB), SDHB (gene 6390)
In words: LTEA_HepaRG_SDHB: Life Technologies and Expression Analysis (LTEA) Assay for succinate dehydrogenase complex iron sulfur subunit B (SDHB) using HepaRG (AID 2283528). The following applies: mRNA level, 48 h; actives raise or lower the signal. The procedure, abridged:
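Readout is SDHB transcript level by qRT-PCR, normalised to three housekeeping genes and fitted bidirectionally against 0.5% DMSO vehicle. Human HepaRG cells were treated for 48 h at up to 100 uM.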

Read-out in assay [2]: Signal transducer and activator of transcription 3 (Homo sapiens) (UniProt P40763)
Nature of the assay: LTEA_HepaRG_STAT3: Life Technologies and Expression Analysis (LTEA) Assay for Signal transducer and activator of transcription (STAT3) using HepaRG (AID 2283529). The following applies: mRNA level, 48 h; actives raise or lower the signal. The gist of the method: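 Differentiated HepaRG cells, serum-free induction medium, dosed 48 h in duplicate, 8 half-log concentrations from 100 uM in 0.5% DMSO. STAT3 mRNA by qRT-PCR, normalised to ACTB, GAPDH, POLR2A; bidirectional fit versus DMSO.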

Read-out in assay [3]: solute carrier (SLCO1B1), SLCO1B1 (gene 10599)
Nature of the assay: LTEA_HepaRG_SLCO1B1: Life Technologies and Expression Analysis (LTEA) Assay for solute carrier (SLCO1B1) using HepaRG (AID 2283530). Particulars: mRNA level, 48 h; actives raise or lower the signal. The gist of the method:
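SLCO1B1 transcript read by qRT-PCR (Fluidigm arrays), normalized to three housekeeping genes, after 48 h chemical exposure of HepaRG cells; bidirectional concentration-response fitting versus 0.5% DMSO baseline. Eight-point half-log series, maximum 100 uM.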

Read-out in assay [4]: sulfotransferase 2A1 (SULT2A1), SULT2A1 (gene 6822)
Nature of the assay: LTEA_HepaRG_SULT2A1: Life Technologies and Expression Analysis (LTEA) Assay for sulfotransferase 2A1 (SULT2A1) using HepaRG (AID 2283531). The following applies: mRNA level, 48 h; actives raise or lower the signal. The procedure, abridged: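 HepaRG, 48 h chemical exposure, 8-pt half-log curve from 100 uM in 0.5% DMSO, duplicates. Readout: TaqMan qRT-PCR of SULT2A1 mRNA, housekeeping-normalized. Bidirectional fit vs DMSO baseline.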

Read-out in assay [5]: Transforming Growth Factor (TGFA), TGFA (gene 7039)
In words: LTEA_HepaRG_TGFA: Life Technologies and Expression Analysis (LTEA) Assay for Transforming Growth Factor (TGFA) using HepaRG (AID 2283532). The following applies: mRNA level, 48 h; actives raise or lower the signal. The gist of the method:
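Differentiated HepaRG cells exposed 48 hours in serum-free induction medium, 0.5% DMSO vehicle, 8-point half-log series from 100 uM, in duplicate. TGFA mRNA by TaqMan qRT-PCR, normalised to ACTB, GAPDH, POLR2A; bidirectional fit versus DMSO.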

Read-out in assay [6]: Transforming Growth Factor (TGFB1), TGFB1 (gene 7040)
Nature of the assay: LTEA_HepaRG_TGFB1: Life Technologies and Expression Analysis (LTEA) Assay for Transforming Growth Factor (TGFB1) Transporter using HepaRG (AID 2283533). Particulars: mRNA level, 48 h; actives raise or lower the signal. The gist of the method: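 qRT-PCR readout of TGFB1 transcript in HepaRG lysates, normalized to three housekeeping genes; gain or loss of signal fitted relative to 0.5% DMSO vehicle. Exposure: 48 h, 8-point curve from 100 uM, duplicate wells.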

Read-out in the next assay: TIMP1, TIMP1 (gene 7076)
In words: LTEA_HepaRG_TIMP1: Life Technologies and Expression Analysis (LTEA) Assay for TIMP1 using HepaRG (AID 2283534). The following applies: mRNA level, 48 h; actives raise or lower the signal. The procedure, abridged:
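HepaRG, 48 h exposure, 8-pt half-log series from 100 uM in 0.5% DMSO, duplicates; TIMP1 transcript by Fluidigm qRT-PCR, housekeeping-normalized; bidirectional curve fit vs DMSO baseline.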

Read-out in assay [7]: Tumor necrosis factor receptor 1 (TNFRSF1A), TNFRSF1A (gene 7132)
In words: LTEA_HepaRG_TNFRSF1A: Life Technologies and Expression Analysis (LTEA) Assay for Tumor necrosis factor receptor 1 (TNFRSF1A) using HepaRG (AID 2283535). Particulars: mRNA level, 48 h; actives raise or lower the signal. The procedure, abridged: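 HepaRG, 48 h plating then 48 h chemical exposure, serum-free induction media; 8-pt CRC from 100 uM, half-log, 0.5% DMSO vehicle, duplicates. Readout: TaqMan qRT-PCR (Fluidigm), housekeeping-gene normalized; bidirectional fit vs DMSO.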

Read-out in assay [8]: Thyroid Hormone Responsive (THRSP), THRSP (gene 7069)
Nature of the assay: LTEA_HepaRG_THRSP: Life Technologies and Expression Analysis (LTEA) Assay for Thyroid Hormone Responsive (THRSP) using HepaRG (AID 2283536). The following applies: mRNA level, 48 h; actives raise or lower the signal. The gist of the method: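 Differentiated HepaRG cells treated 48 h in serum-free induction medium with 8 half-log concentrations up to 100 uM (0.5% DMSO), duplicates. THRSP mRNA by TaqMan qRT-PCR normalised to ACTB, GAPDH, POLR2A; bidirectional fit versus DMSO.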

Read-out in assay [9]: Cellular tumor antigen p53 (Homo sapiens) (UniProt P04637)
Nature of the assay: LTEA_HepaRG_TP53: Life Technologies and Expression Analysis (LTEA) Assay for Tumor Protein P53 (TP53) using HepaRG (AID 2283537). The following applies: mRNA level, 48 h; actives raise or lower the signal. The gist of the method: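 Read-out is TP53 transcript level by microfluidic qRT-PCR, normalised to three housekeeping genes and fitted bidirectionally against DMSO. Human HepaRG cells received compounds for 48 h, highest concentration 100 uM.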

Read-out in assay [10]: UDP glucuronosyltransferase (UGT1A1), UGT1A1 (gene 54658)
In words: LTEA_HepaRG_UGT1A1: Life Technologies and Expression Analysis (LTEA) Assay for UDP glucuronosyltransferase (UGT1A1) using HepaRG (AID 2283538). Particulars: mRNA level, 48 h; actives raise or lower the signal. The gist of the method:
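HepaRG cells, 0.5% DMSO vehicle, 48 h exposure in serum-free induction medium to 8-point half-log series topping at 100 uM, in duplicate. UGT1A1 mRNA by Fluidigm qRT-PCR, normalized to ACTB/GAPDH/POLR2A; bidirectional fit versus DMSO.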

Read-out in assay [11]: UDP glucuronosyltransferase (UGT1A6), UGT1A6 (gene 54578)
Nature of the assay: LTEA_HepaRG_UGT1A6: Life Technologies and Expression Analysis (LTEA) Assay for UDP glucuronosyltransferase (UGT1A6) using HepaRG (AID 2283539). The following applies: mRNA level, 48 h; actives raise or lower the signal. The gist of the method:
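qRT-PCR readout of UGT1A6 mRNA (normalized to ACTB/GAPDH/POLR2A) in differentiated HepaRG cells after 48 h chemical exposure; 8 concentrations, top 100 uM, half-log steps, 0.5% DMSO. Bidirectional curve fit relative to DMSO baseline.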

Read-out in assay [12]: X-box binding protein 1 (XBP1), XBP1 (gene 7494)
In words: LTEA_HepaRG_XBP1: Life Technologies and Expression Analysis (LTEA) Assay for X-box binding protein 1 (XBP1) using HepaRG (AID 2283540). The following applies: mRNA level, 48 h; actives raise or lower the signal. The procedure, abridged: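 HepaRG, 48 h exposure, 8-pt half-log CRC top 100 uM, 0.5% DMSO vehicle, duplicates. Readout: TaqMan qRT-PCR of XBP1 mRNA, housekeeping-normalised (ACTB/GAPDH/POLR2A); bidirectional fit vs DMSO baseline.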

Assay [13] in a line: LTEA_HepaRG_LDH_cytotoxicity: Cytotoxicity Assessment in the Life Technologies and Expression Analysis (LTEA) Assay (AID 2283563; active means hit-call score of the fitted dose curve at least 0.9, where 1 is the maximum;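 on AC50: LDH activity released into spent culture medium as a marker of cell death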). The gist of the method:
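HepaRG (human liver line), 48 h exposure, 8-pt half-log series from 100 uM, 0.5% DMSO vehicle, duplicates. Read-out: LDH in spent medium. Positive-direction fit vs DMSO baseline.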

Assay [14] can be described thus: ATG_XTT_Cytotoxicity: Cytotoxicity Assessment in the Attagene TRANS-FACTORIAL HepG2 Assay (AID 2283584; active means hit-call score of the fitted dose curve at least 0.9, where 1 is the maximum;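 on AC50: cells exposed to compound for 24 h before reading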). The gist of the method: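 XTT readout of cell number in transfected HepG2 cells, 24 h post-dosing; DMSO serves as negative control and baseline, with activity taken as loss of viability signal.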
Assay [15] is described as follows: TOX21_p53_BLA_p2_viability: Viability Assessment in the Tox21 HCT-116 p53 Agonism Beta-lactamase Assay, Phase 2 (AID 2283591; active means hit-call score of the fitted dose curve at least 0.9, where 1 is the maximum;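 further: compound exposure lasted 16 h at 37 °C; actives lower the ATP signal meaning cytotoxicity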). The gist of the method:
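HCT116 p53-bla cells, 4000/well, dosed after 5 h plating (217-fold dilution of DMSO stocks) and incubated 16 h at 37C. Viability taken as cellular ATP by CellTiter-Glo luminescence after 30 min RT; signal loss marks cytotoxicity.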

The target of assay [16] is Cellular tumor antigen p53 (Homo sapiens) (UniProt P04637). In words: TOX21_p53_BLA_p2_ratio: Tox21 HCT-116 p53 Agonism Beta-lactamase Assay, Ratio, Phase 2 (AID 2283592; active means hit-call score of the fitted dose curve at least 0.9, where 1 is the maximum). The procedure, abridged: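 In this cell-based reporter format, HCT116 cells were dosed with chemicals delivered from DMSO by 217-fold dilution and incubated 16 h at 37C. Emission at 460 and 530 nm after 2 h CCF4-AM loading provided the ratio, fitted upward versus DMSO.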
Chain of Cellular tumor antigen p53 (Homo sapiens) (P04637 whole entry, looked up): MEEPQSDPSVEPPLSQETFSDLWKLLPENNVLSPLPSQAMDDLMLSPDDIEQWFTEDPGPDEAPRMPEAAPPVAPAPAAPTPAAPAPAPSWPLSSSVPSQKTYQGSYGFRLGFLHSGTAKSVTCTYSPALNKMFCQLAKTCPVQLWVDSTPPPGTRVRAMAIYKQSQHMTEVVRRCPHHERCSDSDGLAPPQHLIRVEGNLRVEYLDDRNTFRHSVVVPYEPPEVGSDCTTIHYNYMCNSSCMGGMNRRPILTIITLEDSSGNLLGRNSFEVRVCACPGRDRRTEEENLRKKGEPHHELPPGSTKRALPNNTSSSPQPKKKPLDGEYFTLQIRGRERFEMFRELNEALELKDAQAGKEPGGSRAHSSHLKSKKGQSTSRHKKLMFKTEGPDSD

A short description of assay [17]: TOX21_p53_BLA_p3_viability: Viability Assessment in the Tox21 HCT-116 p53 Agonism Beta-lactamase Assay, Phase 3 (AID 2283593; active means hit-call score of the fitted dose curve at least 0.9, where 1 is the maximum;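 further: cells exposed to compound for 16 h before reading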). The procedure, abridged: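 HCT116 cells, 4000/well, dosed 5 h after plating by pin transfer (217-fold dilution from DMSO stock) and incubated 16 h at 37C, 5% CO2. Viability read as ATP luminescence with CellTiter-Glo after 30 min at room temperature.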

For assay [18], the target named is Cellular tumor antigen p53 (Homo sapiens) (UniProt P04637). In words: TOX21_p53_BLA_p3_ratio: Tox21 HCT-116 p53 Agonism Beta-lactamase Assay, Ratio, Phase 3 (AID 2283596; active means hit-call score of the fitted dose curve at least 0.9, where 1 is the maximum). The procedure, abridged: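 HCT116 p53-bla cells (4000/well) given compound in DMSO (217-fold dilution) after 5 h, incubated 16 h at 37C. CCF4-AM substrate 2 h at room temperature; 460/530 nm emission ratio, gain fitted against DMSO.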

Assay [19] is described as follows: TOX21_p53_BLA_p4_viability: Viability Assessment in the Tox21 HCT-116 p53 Agonism Beta-lactamase Assay, Phase 4 (AID 2283597; active means hit-call score of the fitted dose curve at least 0.9, where 1 is the maximum;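 further: hits lower the luminescence signal meaning cytotoxicity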). The gist of the method:
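We seeded HCT116 p53 reporter cells at 4000/well and waited 5 h. We then added compounds in DMSO at a 217-fold dilution and incubated for 16 h. Viability was read as CellTiter-Glo luminescence after 30 min at RT.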

The structures appear in SMILES notation. Values joined by “and” are separate entries in the source; they are usually repeats but may differ in a detail not shown here. Equal values may be shown once. Results filed as inconclusive are left out. Some compounds were tested as several samples or in several runs, with calls that do not always agree. Active and inactive are the calls of the source. How the source made its calls, unless noted: active means hit-call score of the fitted dose curve at least 0.9, where 1 is the maximum; inactive means score below 0.9.

Chain of Signal transducer and activator of transcription 3 (Homo sapiens) (P40763 whole entry, looked up): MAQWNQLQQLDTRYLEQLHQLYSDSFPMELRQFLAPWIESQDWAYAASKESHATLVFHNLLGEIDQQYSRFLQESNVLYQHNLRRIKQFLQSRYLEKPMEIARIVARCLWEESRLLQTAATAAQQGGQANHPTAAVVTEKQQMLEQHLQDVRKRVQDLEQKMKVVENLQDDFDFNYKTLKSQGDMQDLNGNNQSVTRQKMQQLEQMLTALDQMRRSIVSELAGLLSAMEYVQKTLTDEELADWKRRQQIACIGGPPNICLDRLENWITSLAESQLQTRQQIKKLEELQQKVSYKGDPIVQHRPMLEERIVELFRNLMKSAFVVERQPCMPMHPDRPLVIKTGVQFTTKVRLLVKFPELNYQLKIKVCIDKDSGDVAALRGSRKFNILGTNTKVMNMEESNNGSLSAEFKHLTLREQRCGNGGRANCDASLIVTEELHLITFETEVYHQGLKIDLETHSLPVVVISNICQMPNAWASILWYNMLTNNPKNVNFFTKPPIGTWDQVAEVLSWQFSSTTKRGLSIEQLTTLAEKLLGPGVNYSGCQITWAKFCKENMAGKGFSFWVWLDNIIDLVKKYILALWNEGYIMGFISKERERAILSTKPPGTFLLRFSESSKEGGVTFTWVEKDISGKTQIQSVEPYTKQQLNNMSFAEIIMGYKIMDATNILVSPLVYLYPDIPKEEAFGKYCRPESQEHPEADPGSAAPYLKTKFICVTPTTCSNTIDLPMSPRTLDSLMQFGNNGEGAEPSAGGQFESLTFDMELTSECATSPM

By AC50 is commonly meant the concentration giving half of the maximal activity seen. As to `ClC1=C(Cl)[C@]2(Cl)[C@@H]3[C@@H](Cl)[C@H]4O[C@H]4[C@@H]3C1(Cl)C2(Cl)Cl`, the result in [1], in assay [2], in assay [3], in [4], in assay [5] and in [6] was inactive. Moreover, the outcome is “inactive” in the assay with TIMP1, TIMP1 (gene 7076); “inactive” in assay [7]; “inactive” in [8]; “inactive” in assay [9]; “inactive” in assay [11]; “inactive” in assay [12]. Further, the call in assay [13], in assay [14], in assay [16], in assay [17] and in assay [18] was inactive. The AC50 was 2.1 µM (active) in assay [10], 76.7 µM (active) in assay [15] and 65.1 µM (active) in assay [19].

As for `Oc1ccc(C(c2ccc(O)cc2)(C(F)(F)F)C(F)(F)F)cc1`, the outcome in assay [1] was “inactive”; in [2], “inactive”; in [3] it was “inactive”; with TIMP1, TIMP1 (gene 7076), “inactive”; in [7], “inactive”; in [8], “inactive”. Also, the result in assay [14], in assay [15], in assay [16], in assay [17] and in [18] was inactive. In addition, the AC50 is 88.4 µM (active) in assay [4]; 82.4 µM (active) in assay [5]; 76.5 µM (active) in [6]; 94.5 µM (active) in assay [9]; 87.5 µM (active) in assay [10]; 74.5 µM (active) in assay [11]. The AC50 in assay [13] is 77 µM (active); in assay [14] it was 60.9 µM (active) and 100 µM (active); in assay [15], 65.1 µM (active); in [16], 63 µM (active); in assay [17], 82.1 µM (active); in assay [18] it was 54.2 µM (active). Further, the AC50 in [19] was 63.7 µM (active) and 71.3 µM (active).

The record behind these values is PubChem BioAssay (EPA / NIEHS).
